# Only some compounds are listed: those with a hit (about 1.6% of all), similar ones and a draw of the others.
# dFosB activator: enhances mouse delta FosB homodimer DNA binding; P13346; purified delta FosB, TAMRA-CDK5 oligo fluorescence polarization; percent of positive-control signal above neutral wells; activation, % at 25 µM; actives 0.99% (n = 340,000);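 active = mean activation above about 17%, with every replicate also reaching it, limit read from the data, passing the limit was not always enough; inconclusive = only one of the two conditions met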
# Beta2AR agonist: human beta-2 adrenergic receptor agonism by FAP; P07550; Am2.2-beta2AR cells, FAP receptor internalization, flow cytometry; response, % (no concentration beside the values); actives 0.43% (n = 340,000); AID 504454;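 active = response above a set limit, near 3 SD of response in nonfluorescent compounds, cut at about 42% in these data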
# Target sequence (P07550 whole entry, looked up): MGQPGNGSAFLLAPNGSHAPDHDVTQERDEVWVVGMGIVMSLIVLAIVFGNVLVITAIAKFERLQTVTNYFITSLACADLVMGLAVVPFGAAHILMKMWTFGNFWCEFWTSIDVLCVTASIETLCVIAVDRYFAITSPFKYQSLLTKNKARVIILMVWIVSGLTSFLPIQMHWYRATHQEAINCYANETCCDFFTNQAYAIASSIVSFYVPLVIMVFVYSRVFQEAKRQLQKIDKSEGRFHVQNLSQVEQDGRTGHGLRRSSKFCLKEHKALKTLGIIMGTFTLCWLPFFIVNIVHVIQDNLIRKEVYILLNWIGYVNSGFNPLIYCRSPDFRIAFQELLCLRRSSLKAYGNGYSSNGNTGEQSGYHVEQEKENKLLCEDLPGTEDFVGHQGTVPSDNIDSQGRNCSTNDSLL
# Dyrk1A ADPGlo: blocks rat Dyrk1A kinase activity | Q63470 | inhibition, % at 12.5 µM | ADP-Glo luminescence, NFATc1 peptide | AID 504441 | actives 0.43% (n = 310,000); in the data active = inhibition above about 50%;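 also: plate controls were vehicle with enzyme for no effect and no enzyme for full effect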
# Bfl-1 A1 inh: inhibitors of the anti-apoptotic protein A1, read as caspase activation; actives 0.066% (n = 330,000); MEF A1-2A-BIM cells, Caspase-Glo 3/7 luminescence, 3 h; percent of clofoctol response, vehicle zero; AID 2462; caspase activation, % (concentration not given with the values);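 active = over half of replicate activation scores above 10%, or exactly half above 10 with the replicate mean above 10; inconclusive = replicate mean below 10 yet half the replicates above 10; inactive = over half of replicates below 10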
# An asterisk follows results filed as active; ? = inconclusive; . = no result given.
SMILES,dFosB activator,Beta2AR agonist,Dyrk1A ADPGlo,Bfl-1 A1 inh
CCN(CC)CCOC(=O)c1ccc(N/C=C(/C#N)c2nc(-c3cccc(OC)c3)cs2)cc1,.,2,.,0
NC(=O)c1cc(Cc2ccccc2)sc1NC(=O)c1ccco1,75*,-6,6,0
COc1ccc(C(=O)COc2ccc3ccc(=O)oc3c2)c(OC)c1,-15,51*,-5,0
CN(C)CCCNC(=O)c1ccc(-c2cc(O)c3ncccc3c2)cc1,46*,4,22,1
CC1(C)Cc2c(sc(NC(=O)c3ccc(C(=O)c4ccccc4)cc3)c2C(N)=O)C(C)(C)N1,44*,26,2,0
COc1ccc(CC(NC(C)=O)C(=O)NC2CCN(C(=O)c3ccccc3F)CC2)cc1 (stereo not drawn),3,8,2,1
Cc1nc(-c2cccc(NC(=O)c3ccc(Br)o3)c2)cs1,-24,0,9,1
Cc1ccc(NC(=O)CCCN2C(=O)NC(C)(C)C2=O)cc1,0,0,2,0
COc1cccc(-n2nc(C#N)c(Cl)cc2=O)c1,-6,84*,5,.
O=C(NCCCN1CCOCC1)c1cc(Cl)ccc1OCc1ccccc1,-8,-2,-2,0
CCN(CC)CCNc1ccnc2cc(Cl)ccc12,9,11,5,1
CC(C)(C)OC(=O)N1CCCC1C(=O)NCCc1ccccc1 (stereo not drawn),-7,55*,4,0
Cc1ccc(-c2nn(-c3ccccc3)cc2C2CC(c3cccs3)=NN2C(=O)CCCC(=O)O)cc1 (stereo not drawn),-13,69*,7,1
C#CCNCCS(=O)(=O)N(Cc1ccc(Br)cc1)[C@@H](C)C(=O)O,-3,-4,-13,.
O/N=C/c1cccc[n+]1CCCCCC[n+]1ccccc1/C=N/O,-5,-5,15,1
O=C1c2cccc3cccc(c23)C(=O)C1(O)O,-4,-3,79*,0
CCOC(=O)C1=C(C)NC(=S)NC1c1ccc(-c2ccc(Cl)cc2)o1 (stereo not drawn),-4,-4,.,0
Fc1ccccc1-c1ccc(/C=N/Nc2nc3ccccc3[nH]2)o1,22*,0,-33,-1
NC(=S)N=Nc1ccc(NN=C(N)N)cc1,29*,1,6,0
Cc1cccc(C)c1NC(=O)C(=O)NCC1CCCN1S(=O)(=O)c1ccccc1 (stereo not drawn),-5,8,-2,1
CCOC(=O)N1CCN(S(=O)(=O)c2ccc(C(=O)N(CCN(C)C)c3nc4ccc(CC)cc4s3)cc2)CC1,12,7,1,0
CCOC(=O)c1sc(NC(=O)C2CCCCC2)nc1C,-15,-4,13,0
COc1ccc(C)c2sc(N(CCN(C)C)C(=O)/C=C/c3cccs3)nc12,78*,22,3,0
COC(=O)CCS(=O)(=O)c1nc(-c2ccccc2)cc(C(F)(F)F)n1,-10,97*,6,1
CCN(Cc1ccccc1)C(=O)Cc1c[nH]c2ccccc12,-5,9,-3,0
SMILES,dFosB activator,Beta2AR agonist,Dyrk1A ADPGlo,Bfl-1 A1 inh
C=CCC1(NCc2ccco2)CCN(CC)CC1,2,1,7,0
O=C(Cn1ncc(Cl)c(Cl)c1=O)NCC1CCCCC1,-4,60*,-3,10*
CCN(CC)c1ccc(C(=O)NNC(=O)CCl)cc1,6,3,4,0
CCCNC(=O)c1nnsc1S(=O)c1ccc(Cl)cc1 (stereo not drawn),-5,50*,-2,.
CCCn1c(N)c(C(=O)COC(=O)/C=C/c2ccc(OC(F)F)c(OC)c2)c(=O)[nH]c1=O,22*,6,-4,0
Nc1c(C(=O)Nc2ccc(S(=O)(=O)N3CCCC3)cc2)sc2nc3ccc(OC(F)(F)F)cc3cc12,-9,-4,-9,15*
CCOc1ccc(C2c3c(oc4cc(C)c(C)cc4c3=O)C(=O)N2CCCN(C)C)cc1OC (stereo not drawn),29*,-1,1,0
COc1ccccc1C(=O)N=c1sc2c(C)ccc(OC)c2n1C,-5,10,1,-4
COC(=O)c1ccc2c(c1)C(C)(C)C(/C=C/c1ccc(OC)c(OC)c1OC)=[N+]2C,18*,57*,10,0
NC(N)=N/N=C/c1ccc(OCc2ccc(Cl)cc2)cc1,2,58*,5,0
CC(=O)C1C(=O)c2c(cccc2[N+](=O)[O-])C1=Nc1ccc(S(N)(=O)=O)cc1 (stereo not drawn),-8,4,35,1
CCCCn1c(N)c(N(CC(C)C)C(=O)C2CCN(S(=O)(=O)c3ccc(C)cc3)CC2)c(=O)[nH]c1=O,56*,1,2,1
CCOc1ccc(C(=O)Nc2nnc(NC(=S)Nc3ccccc3)s2)cc1,5,103*,.,-2
COc1cc(N)c(Cl)cc1C(=O)OCC(=O)Nc1cccnc1Cl,6,1,-3,0
CC1CCN(c2c(NCC3CCC(C(=O)NCc4ccccc4Cl)CC3)c(=O)c2=O)CC1 (stereo not drawn),-4,-1,-2,0
N#Cc1ccc(-c2cccnc2)nc1SCc1ccc(Cl)c(Cl)c1,9,37,-5,.
Cc1cc(OCC(=O)Nc2ccc(N3CCCC3)cc2)cc(C)c1Cl,65*,19,2,1
CCOc1ccccc1N=C1SC(CC(=O)Nc2ccc(OC)cc2OC)C(=O)N1CCC1=CCCCC1 (stereo not drawn),-9,67*,-4,0
CC[C@@H](C)[C@H](CN[C@H](CNC)[C@@H](C)O)NCCc1ccc(OC)cc1,6,0,11,1
C#CCOCCOCCOCCNc1nc(N2CCN(C(=O)CCCCCCCCCCNC(=O)[C@H]([C@@H](C)CC)n3cc(CCCCN=C(N)N)nn3)CC2)nc(N2CCN(C(=O)CCCCCCCCCCNC(=O)[C@H](CCCN=C(N)N)n3cc(C[C@@H](C)CC)nn3)CC2)n1,.,.,.,-1
CN=c1scc(C)n1/N=C/c1ccc(O)c(O)c1O,-12,69*,27,-5
C#CCOCCOCCOCCNc1nc(N2CCN(C(=O)CCCCCCCCCCNC(=O)[C@@H](CCSC)n3cc(CCO)nn3)CC2)nc(N2CCN(C(=O)CCCCCCCCCCNC(=O)[C@H](CCCN=C(N)N)n3cc(C[C@@H](C)CC)nn3)CC2)n1,2,58*,4,1
O=C(Cn1nc(-c2ccccc2)ccc1=O)Nc1ccc(N2CCN(C(=O)c3ccccc3)CC2)cc1,3,10,4,?
NC(=O)c1c(NC(=O)Cn2nc(C(=O)O)c3ccccc3c2=O)sc2c1CCCC2,91*,-2,-9,0
COc1ccc(C(=O)Nc2c(N)nc(SCC(=O)Nc3ccc(NC(C)=O)cc3)[nH]c2=O)cc1OC,4,3,0,0
O=C1ON=C(c2ccccc2)/C1=C/c1ccc(-c2ccccc2[N+](=O)[O-])o1,-6,96*,3,0
S=c1sc2c(Cl)ncnc2n1-c1ccccc1,3,103*,-3,.
Cn1c(N2CCN(c3ccccn3)CC2)nc2c1c(=O)n(Cc1ccccc1Cl)c(=O)n2C,3,-9,4,1
